Results reported in PubChem BioAssay (Tox21).
Results filed as inconclusive are left out. A call without a number means that no potency is given here. Calls of active or inactive are those of the source. The call rests on the fitted dose curve; in most records, active means well fitted activation curve with a large enough effect in the signal ratio in the repeat runs (not every such curve was filed as active); inconclusive means weak or mixed curves; inactive means flat fitted curve, though single readings scatter; the % refers to the signal ratio.

Test: p53 small molecule agonists, cell-based qHTS assay (AID 1963582)
Settings: HCT-116 p53RE-bla reporter, beta-lactamase FRET ratio, 16 h; series mostly up to 66 µM
Procedure, shortened: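 Fluorescence intensity read-out of a beta-lactamase reporter under a p53 response element. Cells were exposed to DMSO-dissolved compounds for 16 h at 37 C, then developed with FRET substrate for 2 h at RT.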
Potency means the concentration at half of the fitted maximal effect.

Row | SMILES | Potency
1 | C=CCOC(Cn1ccnc1)c1ccc(Cl)cc1Cl (stereo unspecified) | inactive
2 | C[C@]12CCC(=O)C=C1CC[C@@H]1[C@@H]2CC[C@@]2(C)[C@H]1CC[C@]2(C)O | inactive
3 | CC(C)c1cccc(C(C)C)c1O | inactive
4 | Nc1ccc(Cc2ccc(N)cc2)cc1 | inactive
5 | Nc1cccnc1 | inactive
6 | [N-]=[N+]=CC(=O)OC[C@H](N)C(=O)O | inactive
7 | C#C[C@]1(O)CC[C@H]2[C@@H]3CCC4=CC(=O)CC[C@]4(C)[C@H]3CC[C@@]21C | inactive
8 | Cc1ccc(N=CN(C)C=Nc2ccc(C)cc2C)c(C)c1 | inactive
9 | CCC/C=N/O | inactive
10 | O=P1(N(CCCl)CCCl)NCCCO1 (stereo unspecified) | inactive
11 | c1ccc2c(c1)Nc1ccccc1S2 | inactive
12 | CCCCCCCCCCBr | inactive
13 | N#CC(Cl)Cl | inactive
14 | CSc1nc(NC(C)C)nc(NC(C)C)n1 | inactive
15 | CC(C)(C1CCC(O)CC1)C1CCC(O)CC1 (stereo unspecified) | inactive
16 | CCN(Cc1ccc(Cl)nc1)/C(=C/[N+](=O)[O-])NC | inactive
17 | CC(C)(C#N)N=NC(C)(C)C#N | inactive
18 | COC(=O)NS(=O)(=O)c1ccc(N)cc1 | inactive
19 | Clc1ccc(C(Cl)(Cl)Cl)c(Cl)c1 | inactive
20 | CCOC(=O)Nc1cccc(OC(=O)Nc2ccccc2)c1 | inactive
21 | CN(C)NC(=O)CCC(=O)O | inactive
22 | C=C1CC[C@@]2(O)[C@H]3Cc4ccc(O)c5c4[C@@]2(CCN3CC2CC2)[C@H]1O5 | inactive
23 | ClCc1cccnc1 | inactive
24 | COC(=O)C(Cl)C(=O)OC | inactive

Row | SMILES | Potency
25 | C#CC(C)(C)NC(=O)c1cc(Cl)cc(Cl)c1 | inactive
26 | CCc1cccc(C)c1N(C(=O)CCl)C(C)COC (stereo unspecified) | inactive
27 | c1ccoc1 | inactive
28 | C/C=C/CC#N | inactive
29 | COc1ccc(C(O)(c2cncnc2)C2CC2)cc1 (stereo unspecified) | inactive
30 | CCCCc1c(C)nc(NCC)[nH]c1=O | inactive
31 | CNCC(O)c1ccc(O)cc1 (stereo unspecified) | inactive
32 | CN(C)c1ccc(C(=O)c2ccc(N(C)C)cc2)cc1 | 11.4 µM (active)
33 | CCCCNC(=O)n1c(NC(=O)OC)nc2ccccc21 | 10.2 µM (active)
34 | CCCCC1C(=O)NC(=O)N(C2CCCCC2)C1=O (stereo unspecified) | inactive
35 | CC(O)CN1CCN(CC(=O)[O-])CCN(CC(=O)[O-])CCN(CC(=O)[O-])CC1.[Gd+3] (stereo unspecified) | inactive
36 | NCC(O)c1ccc(O)cc1 (stereo unspecified) | inactive
37 | Oc1ccc(Cl)cc1Cl | inactive
38 | COCC(=O)N(c1c(C)cccc1C)[C@H](C)C(=O)OC | inactive
39 | [N-]=[N+]=[N-] | inactive
40 | OC[P+](CO)(CO)CO | inactive
41 | C1CCC2CCCCC2C1 (stereo unspecified) | inactive
42 | c1ccc(-c2cccc(-c3ccccc3)c2)cc1 | inactive
43 | Clc1nc(Cl)nc(Cl)n1 | inactive
44 | O=C(Cc1ccccc1)c1ccccc1 | inactive
45 | COc1cc(OC)nc(Sc2cccc(Cl)c2C(=O)O)n1 | inactive
46 | c1ccc2c(c1)Oc1ccccc1O2 | inactive
47 | CC(C)Nc1nc(Cl)nc(NC(C)C)n1 | inactive
48 | O=S(=O)(O)C(F)(F)C(F)(F)C(F)(F)C(F)(F)C(F)(F)C(F)(F)F | inactive

Row | SMILES | Potency
49 | NC(=O)CCl | inactive
50 | CC(C)CC(C)(c1ccc(O)cc1)c1ccc(O)cc1 | inactive
51 | C=CC(N)=O | inactive
52 | CC(C)(c1ccccc1)c1cc(-n2nc3ccccc3n2)c(O)c(C(C)(C)c2ccccc2)c1 | inactive
53 | CCCCN(CCCC)N=O | inactive
54 | CCC(C)C(C)(COC(N)=O)COC(N)=O (stereo unspecified) | inactive
55 | ClCc1ccccc1CCl | inactive
56 | CN(C)[C@@H]1C(=O)C(C(N)=O)=C(O)[C@@]2(O)C(=O)C3=C(O)c4c(O)cccc4[C@@](C)(O)[C@H]3C[C@@H]12 | inactive
57 | C=CC#N | inactive
58 | COCC(=O)N(c1c(C)cccc1C)N1CCOC1=O | inactive
59 | NNC(N)=S | inactive
60 | CC[N+]1(CC)CCC(OC(=O)C(O)(c2ccccc2)c2ccccc2)C1 (stereo unspecified) | inactive
61 | O=P(Cl)(Cl)Cl | inactive
62 | Cn1cc(-c2ccccc2)c(=O)c(-c2cccc(C(F)(F)F)c2)c1 | inactive
63 | CN1C(=O)NC(=O)C(C)(C2=CCCCC2)C1=O (stereo unspecified) | inactive
64 | ClCc1ccccc1 | inactive
65 | O=C(O)C1C2CCC(O2)C1C(=O)O (stereo unspecified) | inactive
66 | c1ccc(N=Nc2ccccc2)cc1 | inactive
67 | Oc1ccccc1Cl | inactive
68 | C=CC(=O)NC(C)(C)CC(C)=O | inactive
69 | COc1nc(C)nc(NC(=O)NS(=O)(=O)c2ccccc2Cl)n1 | inactive
70 | CCCCCCCCCCCCCl | inactive
71 | CC(C)CCCCCCOC(=O)c1ccccc1C(=O)OCCCCCCC(C)C | inactive
